Experimental data taken from PubChem BioAssay (NCI).
This is part of a sample that, as a whole, favours compounds with a hit. Of some 83,000 tested, about 20% had one in any assay.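 Cells were grown in 96-well plates and exposed to the test compound at a single concentration for 48 hours; results are reported as percent growth, with values below 10 considered active.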 Unmarked numbers belong to inactive results. Calls of active or inactive are those of the source.

What was measured:
Assay in all cases: NCI-60 one-dose screen, 48 h (100 = growth as untreated, 0 = no growth, -100 = all killed)
Conditions in all cases: 10 µM unless noted
NCI-H23 lung = test system: NCI-H23 lung
NCI-H322M lung = test system: NCI-H322M lung
HOP-62 NSCLC = test system: HOP-62 NSCLC
NCI-H460 lung = test system: NCI-H460 lung
HOP-92 NSCLC = test system: HOP-92 NSCLC
NCI-H522 lung = test system: NCI-H522 lung
A549/ATCC NSCLC = test system: A549/ATCC NSCLC
786-0 renal = test system: 786-0 renal
COLO 205 colon = test system: COLO 205 colon
DU-145 prostate = test system: DU-145 prostate
K-562 leukemia = test system: K-562 leukemia
MALME-3M melanoma = test system: MALME-3M melanoma
MDA-MB-231 breast = test system: MDA-MB-231 breast
RXF 393 renal = test system: RXF 393 renal
SF-268 CNS = test system: SF-268 CNS
SF-295 CNS = test system: SF-295 CNS
SF-539 CNS = test system: SF-539 CNS
UACC-257 melanoma = test system: UACC-257 melanoma
M14 melanoma = test system: M14 melanoma

Compound | growth (NCI-H23 lung) | growth (NCI-H322M lung) | growth (HOP-62 NSCLC) | growth (NCI-H460 lung) | growth (HOP-92 NSCLC) | growth (NCI-H522 lung) | growth (A549/ATCC NSCLC) | growth (786-0 renal) | growth (COLO 205 colon) | growth (DU-145 prostate) | growth (K-562 leukemia) | growth (MALME-3M melanoma) | growth (MDA-MB-231 breast) | growth (RXF 393 renal) | growth (SF-268 CNS) | growth (SF-295 CNS) | growth (SF-539 CNS) | growth (UACC-257 melanoma) | growth (M14 melanoma)
Cc1ccnc2c(OCc3ccccc3)cccc12 | 93.5% | 76.4% | 106% | 86.1% | 53.4% | 105% | 93.5% | 96.1% | 113% | 97.1% | 99.2% | 84.4% | 72.1% | 95.1% | 92.5% | 89.9% | 104% | 115% | 93.4%
CCN(CC)CCCCCNc1cc(OC(=O)c2ccccc2)cc2cccnc12 | 92% | 102% | 98.7% |  | 99.1% | 124% | 122% | 100% | 17.3% | 111% | 23.8% | 95.3% | 88.2% |  | 93.2% | 110% | 150% | 120% | 101%
COc1ccc(C2C(C#N)=C(N)Oc3c2sc2c(F)cccc32)cc1 (stereo not drawn) | 34.6% | 50% | 22.9% | 11.6% | 41.7% | 6.47% (active) | 36.7% | 29.4% | 5.98% (active) | 17.3% | 9.11% (active) | 65.4% | 41% | -8.26% (active) | 42.6% | 20.2% | 1.03% (active) | 64.9% | -15.6% (active)
COc1cc(/C=C/c2cc(/C=C/c3ccc(O)c(OC)c3)n(-c3ccccc3)c(=O)n2)ccc1O | 78.4% | 86.8% | 85.8% | 91% | 78.8% | 68.2% | 90.6% | 85.1% | 71.3% | 86.7% | 53.9% | 90.4% | 61.4% | 68.3% | 72.3% | 88% | 79.5% | 88.9% | 85.7%
Nc1nc(Br)nc2c1ncn2C1CC(O)C(CO)O1 (stereo not drawn) | 20.2% | 83.6% | 47% | 97.9% | 51.5% | 109% | 51.4% | 62.8% | 62.8% | 52.7% | 79% | 90.2% | 87.2% |  | 73.9% | 94.3% | 77.8% | 87.7% | -0.9% (active)
O=C(NCN1C(=O)c2cccc3cccc(c23)C1=O)N1CCC(Cc2ccccc2)CC1 | 93.9% | 105% | 94% |  | 70% | 77.9% | 89.8% | 102% | 97.5% | 106% | 90.2% | 96.6% | 98.2% | 107% | 100% | 96.8% | 102% | 103% | 92.5%
CCCCC[C@H]1C/C=C2/C(=O)C(Cl)=C[C@@H]2C/C=C\CCCC(=O)O1 | -34.5% (active) | -74.2% (active) | -36.7% (active) | -16.6% (active) | -48.9% (active) | -73.1% (active) | -35.6% (active) | -73.4% (active) | -63.1% (active) | -83.1% (active) | 2.39% (active) | -35.2% (active) | -10.7% (active) | -90.9% (active) | -37.1% (active) | -35% (active) | -76.7% (active) | -53.3% (active) | -52.8% (active)
CCOc1ccc(NC(=O)c2ccoc2COc2ccccc2)cc1 | 103% | 99.7% | 111% | 112% | 95.2% | 93.9% | 103% | 105% | 123% | 106% | 88.8% | 100% | 98.7% | 106% | 97.8% | 101% | 98.5% | 106% | 104%
